# Vif-APOBEC3F blk: qHTS for Inhibitors of Vif-A3F Interactions: qHTS; 390,000 compounds, 0.2% hits; Potency, µM (doses to about 46.1 µM), for inactives: top-dose activity, negative = active; AID 602313, 2012; HeLa A3F-eYFP + Vif (tagged APOBEC3F with the HIV-1 protein that degrades it), YFP fluorescence increase; also: potency is read from the fitted curve at half-maximal effect; % of control where 0% means no effect; nearly all actives have a fitted effect of over 65% in size
#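 HeLa cells stably expressing A3F-eYFP plus Vif, plated and incubated overnight at 37 deg C, then exposed to compounds overnight at 37 deg C. Blocked degradation read as raised yellow fluorescence (Ex 488/Em 500-530).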
# Vif-APOBEC3G blk: qHTS for Inhibitors of Vif-A3G Interactions: qHTS | DNA dC->dU-editing enzyme APOBEC-3G (Homo sapiens), Q9HC16 | HeLa A3G-eYFP + Vif (tagged APOBEC3G with the HIV-1 protein that degrades it), YFP fluorescence, overnight | Potency, µM (doses to about 46.1 µM), for the others: top-dose activity, negative = active, actives largely listed as inhibitors | 410,000 compounds, 0.076% hits; also: potency is read from the fitted curve at half-maximal effect; % is scaled to controls: 0 for no effect and ±100 for the full control effect; nearly all actives have a fitted effect of over 60% in size
# Target sequence (Q9HC16 whole entry, looked up): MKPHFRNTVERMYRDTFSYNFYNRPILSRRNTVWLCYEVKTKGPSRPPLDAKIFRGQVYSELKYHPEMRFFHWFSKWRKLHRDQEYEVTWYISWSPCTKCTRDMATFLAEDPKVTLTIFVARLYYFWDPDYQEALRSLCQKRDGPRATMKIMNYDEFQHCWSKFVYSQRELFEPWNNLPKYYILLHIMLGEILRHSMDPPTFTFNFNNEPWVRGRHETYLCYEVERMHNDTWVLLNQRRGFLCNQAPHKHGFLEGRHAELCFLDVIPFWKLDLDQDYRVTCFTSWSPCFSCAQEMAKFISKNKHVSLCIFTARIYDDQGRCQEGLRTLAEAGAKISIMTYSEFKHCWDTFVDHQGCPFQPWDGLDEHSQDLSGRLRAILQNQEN
#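 Read-out is eYFP fluorescence (Ex 488/Em 500-530) from Vif-expressing HeLa A3G-eYFP cells; more signal means A3G escaped Vif-mediated degradation. Cells plated overnight, compound pinned in, incubated overnight at 37 deg C.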
# Giardia kill: Small Molecules that selectively kill Giardia lamblia: qHTS | Giardia lamblia trophozoite viability | 340,000 compounds, 0.15% hits | activity change, % at 7.66 µM, hits read low; in the data active = activity change below about -80%; inconclusive = between about -30% and that limit;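 also: parasites exposed to compound for two days anaerobically before the ATP read; % is scaled to controls: 0 for no effect and ±100 for the full control effect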
#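 Giardia trophozoites, 100 cells per well, were exposed to compounds for 48 hrs at 37 deg C under anaerobic conditions; viability was then read as ATP content by bioluminescence after 15-30 min at room temperature.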
# SW480 rereplic: A quantitative high throughput screen for small molecules that induce DNA re-replication in SW480 colon adenocarcinoma cells. Potency, µM (highest dose often 46.1 µM), without a hit: at the highest dose re-replication activation, most hits filed as activators. 340,000 compounds, 1.8% hits. SW480 DNA re-replication, Hoechst DNA content imaging, 48 h; also: potency is read from the fitted curve at half-maximal effect; % of control where 0% means no effect; nearly all actives have a fitted effect of over 55% in size
#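 DNA re-replication was detected as more nuclei of elevated Hoechst intensity after 48 hr exposure to compound (23 nL pinned per well of 250 cells).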
# IL-1B inflam inh: qHTS for Inhibitors of Inflammasome Signaling: IL-1-beta AlphaLISA Primary Screen; THP-1 LPS/ATP IL-1B secretion, AlphaLISA, 16 h; active compounds read low; activity change, % at 57.5 µM; 360,000 compounds, 4.7% hits; AID 743279, 2014; in the data active = activity change below about -50%; inconclusive = mostly about -30% to -49%; also: % is scaled to controls: 0 for no effect and ±100 for the full control effect
#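 THP-1 cells pretreated 1 hr with compounds (up to 57.5 uM final), then stimulated with LPS (250 ng/mL final) plus ATP (1.25 mM final); secreted IL-1B measured by AlphaLISA after 16 hr, decreased signal indicating inhibition.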
# MCF10A rereplic: A quantitative high throughput screen for small molecules that induce DNA re-replication in MCF 10a normal breast cells; Potency, µM (titrated, usually from 46.1 µM), without a hit: at the highest dose activity, positive = re-replication, actives largely listed as activators; 350,000 compounds, 2.9% hits; MCF 10A DNA re-replication, Hoechst nuclear intensity, 48 h; also: potency is read from the fitted curve at half-maximal effect; % of control where 0% means no effect; nearly all actives have a fitted effect of over 50% in size
# Starred values were filed as active, the others as inactive; ? = inconclusive; / = no result given. Hits are enriched below; roughly 6.9% of the tested compounds scored in any of these assays. Unless noted, calls follow the shape of the dose curve; as a rule, active = well fitted curve in the direction sought with a large enough effect; inconclusive = small, poorly fitted or top-dose-only effect, or another doubt; inactive = no such curve, though single readings can be large; an effect the other way counts as inactive or inconclusive.
SMILES,Vif-APOBEC3F blk,Vif-APOBEC3G blk,Giardia kill,SW480 rereplic,IL-1B inflam inh,MCF10A rereplic
CCc1cc(C(=O)NNC(=O)CCl)sc1C,9.8%,?,10.7,-77.0%,-28.0,?
FC(F)(F)c1cccc(NC(=S)Nc2ccc(Cl)c(Cl)c2)c1,12.6%,4.2%,-1.0,?,-86.8*,?
CCSc1cnn(-c2ccccc2)c(=O)c1Cl,5.9%,-1.4%,10.8,?,-93.9*,?
O=C(C1CCCCC1)N1C[C@H](n2cc(-c3ccc(F)cc3)nn2)[C@@H](O)C[C@@H]1c1ccc(Cl)cc1,-8.5%,-5.7%,/,/,-56.0*,/
C=C(C)[C@@H]1C2=CC(C(=O)OC)=C(C[C@@H](C(=C)C)[C@H]3O[C@H]3C3=C[C@H]1OC3=O)O2,/,/,-11.4,/,/,/
CC(C)(C)c1ccc(Cn2nnc3c(=O)[nH]c(C4CCN(C(=O)c5ccco5)CC4)nc32)cc1,13.3%,0.3%,-9.6,-3.4%,-67.2*,12.9%
CCOC(=O)c1[nH]ncc1CN1CCCC(C(=O)c2ccc(SC)cc2)C1 (stereo not given),2.2%,0.5%,13.4,-15.0%,-15.2,18.3%
COc1ccc([N+](=O)[O-])cc1NC(=O)C(C)OC(=O)CN1C(=O)C2CC=CCC2C1=O (stereo not given),0.8%,-0.5%,4.7,?,-62.9*,2.0%
O=C(CN1CCN(S(=O)(=O)N2CCCCC2)CC1)Nc1ccc(Cl)c(Cl)c1,-13.0%,-2.1%,7.4,-6.3%,-76.7*,?
CCOC(=O)c1cc(C)sc1NC(=O)CSC1=NCCS1,-11.4%,1.0%,-0.5,?,-61.0*,20.6µM*
OC1CN=C2CCCc3c2n(c2ccc(Cl)cc32)C1 (stereo not given),-5.3%,-13.8%,20.0,2.6%,?,?
COc1ccc(CN2CCCC(C(=O)c3ccc(SC)cc3)C2)cc1Cn1cccn1 (stereo not given),-5.7%,0.7%,-4.0,?,-96.2*,?
CC(=O)C1=C(c2ccc(Cl)cc2)N(C(C)=O)n2c(nnc2C2CCCCC2)S1,-3.0%,2.1%,/,/,/,/
COc1ccc(CC2S/C(=N/N=C/c3ccccc3O)NC2=O)cc1 (stereo not given),?,-15.2%,-13.6,2.91µM*,49.9,23.1µM*
CCCCOC(=O)c1ccc(Nc2ncnc3c2cnn3-c2cccc(C)c2)cc1,-0.2%,1.0%,/,/,/,/
Cc1ccc2c(c1)C/C(=C/c1ccc(N(C)C)cc1)C2=O,/,-6.2%,/,/,/,/
Cc1cc(OC2CCCCC2)nc(-c2ccccc2O)n1,0.4%,0.0%,-0.5,10.0%,44.7,20.6µM*
COc1ccc(Nc2ccnc(Nc3ccc(OC)cc3)n2)cc1,11.9%,-0.7%,-3.8,?,-99.1*,23.1µM*
O=C(CCS(=O)(=O)c1ccc(Br)cc1)N1CCN(Cc2ccccc2)CC1,-2.7%,0.6%,-20.9,0.8%,10.3,-0.7%
O=C(c1cccc(Cl)c1)N1CCC(c2nc3c(nnn3Cc3ccc(F)cc3F)c(=O)[nH]2)CC1,2.6%,3.0%,/,/,/,/
CCCCN(CC)C(=O)Nc1ccc2c(c1)N(C)C(=O)c1ccccc1S2,1.1%,-5.7%,/,/,/,/
COc1ccc(NC(=O)CSc2ccc3c4c(cccc24)C(=O)c2ccccc2-3)cc1,11.2µM*,?,-5.2,11.6µM*,-7.9,2.59µM*
O=C1CSC(c2cccnc2)N1c1ccccc1 (stereo not given),-0.8%,0.5%,55.1,?,9.3,13.6%
Cc1ccc(-n2cc(CN3CCN(C(=O)c4ncn[nH]4)CC3)c(-c3ccc(F)cc3)n2)cc1,1.5%,-8.0%,27.8,1.8%,-59.4*,3.8%
CCOC(=O)C1=C(C)Nc2sc(C(=O)c3ccc(C)cc3)c(N)c2C1c1ccc(C(=O)OC)cc1 (stereo not given),-3.5%,0.1%,2.6,18.4µM*,-29.1,3.66µM*
SMILES,Vif-APOBEC3F blk,Vif-APOBEC3G blk,Giardia kill,SW480 rereplic,IL-1B inflam inh,MCF10A rereplic
O=C(NCCn1cc(SCc2ccccc2Cl)c2ccccc21)c1cccs1,-0.4%,-1.4%,/,/,/,/
O=C(N/N=C/c1ccccn1)c1ccccc1,0.7%,-0.2%,6.5,8.3%,73.4,?
COc1ccnc(Oc2ccc(F)cc2)c1C(=O)N/C=N/OCc1ccc(F)cc1,7.8%,-2.5%,8.8,1.3%,10.0,2.4%
CC(C)(C)n1ncc2c(=O)n(Cc3ccc(Cl)c(F)c3)cnc21,/,0.6%,/,/,/,/
O=C1c2cccc(OCC(=O)N3CCCc4ccccc43)c2CCN1Cc1ccc(F)cc1,0.5%,-8.7%,-3.8,10.3%,?,14.6µM*
COc1ccc(-c2csc(N(CCCN(C)C)C(=O)c3ccc(C(C)(C)C)cc3)n2)cc1,?,-4.7%,-11.9,?,-80.4*,?
COc1ccc(C(=O)N2CCCc3ccccc32)cc1OC,12.3%,0.1%,5.6,-9.1%,50.9,8.8%
CCN(CC)c1ccc2cc(C(=O)NNC(=O)c3ccc(S(=O)(=O)N4CCCCC4)cc3)c(=O)oc2c1,?,0.1%,43.0,2.91µM*,0.0,?
COc1ccc2c(c1)CC/C(=C/c1ccncc1)C2=O,-8.6%,-11.8%,-18.9,?,-104.8*,?
C=C1CCC[C@]2(C)C[C@H]3OC(=O)C(CN(C)CC(OC)OC)[C@H]3CC12 (stereo not given in full),-0.9%,-16.9%,7.2,?,-91.6*,?
CN(C)c1ccc(/C=c2\[nH]c(=O)/c(=C\c3ccc(N(C)C)cc3)[nH]c2=O)cc1,/,-0.9%,/,/,/,/
CCN(CC)c1ccc(/C=N/NC(=S)NC)c(O)c1,?,-8.9%,12.8,-4.9%,90.9,1.3µM*
COc1ccc(-c2nc(SCC(=O)NC3CCCCC3)n[nH]2)cc1,-9.3%,-0.7%,-20.4,16.4µM*,0.0,?
CCOc1cc(Br)cc(C2NC(=O)c3c(sc4c3CCN(C)C4)N2)c1O (stereo not given),-10.4%,2.3%,/,/,/,/
COC(=O)c1c(NC(=O)c2cc(=O)c3ccc(C)c(C)c3o2)sc2c1CCCC2,0.8%,2.5%,/,/,/,/
COc1cc(C(=O)NC(C)c2cccc3ccccc23)cc(OC)c1OC (stereo not given),1.3%,3.5%,1.1,5.4%,-56.7*,13.7%

# Screens as filed in PubChem.
